High-throughput results from PubChem BioAssay.
esBAF inh – blocks esBAF chromatin remodeling in mouse ES cells | reporter increase, % at 12.5 µM | AID 602393 | Bmi1-luciferase knock-in reporter, 24 h; 100% = twice the neutral-well signal | 350,000 compounds, 2% hits; in the data active = activation above about 40%;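 note: 0% = median of the plate's neutral control wells and 100% = double that signal; a rise in the Bmi1 reporter signal indicates esBAF inhibition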
GRIN3A LBD mod – modulates the human NR3A ligand-binding domain; 340,000 compounds, 2.5% hits; Tm shift relative to glycine control, % at 25 µM; AID 1259313; NR3A LBD differential scanning fluorimetry, Tm shift; 0% = protein alone, 100% = glycine-bound protein;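 active = melting temperature shift of at least 10% of the positive control shift, at one fixed dose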
SMARCA2 activ – activators of SMARCA2 function; MG213 cells, MMTV-luciferase reporter, dexamethasone, overnight; activation, % at 9.1 µM; 370,000 compounds, 1% hits; AID 652017; in the data active = activation above about 7.8%;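 note: 0% = vehicle wells and 100% = reference activator wells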
SKN-1 inh – blocks SKN-1 activity in C. elegans | inhibition, % at 21.8 µM | C. elegans VP596 Pgst-4::GFP/RFP ratio, acrylamide-induced, 24 h | 360,000 compounds, 0.49% hits;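 active = interference check ratio from 0.5 to 1.5 plus GFP to RFP signal ratio inhibition reaching or exceeding a fixed threshold, cut at about 30% in these data, passing the limit was not always enough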
Vif imaging – inhibitors of HIV Vif | HEK293T cells, Vif self-association by quenched fluorescence, imaging, 24 h | AID 602346 | inhibition, % at 7.49 µM | 340,000 compounds, 0.35% hits; in the data active = inhibition above about 50%, passing the limit was not always enough
NadD block – inhibitors of Staphylococcus aureus NadD; purified NadD enzyme, colorimetric absorbance read-out; inhibition, % at 20 µM; 360,000 compounds, 0.78% hits; in the data active = inhibition above about 26%
Starred values were filed as active, the others as inactive; nt = no result shown; ! = a repeat was not active. Compounds with a hit are over-represented: about 5.2% of the library has one in this group of screens.

SMILES	esBAF inh	GRIN3A LBD mod	SMARCA2 activ	SKN-1 inh	Vif imaging	NadD block
C[C@H]1CN([C@@H](C)CO)C(=O)Cc2cc(NS(=O)(=O)c3ccccc3)ccc2O[C@@H]1CN(C)Cc1ccc(-c2ccccc2)cc1	1.4	nt	nt	nt	nt	nt
CO[C@H]1CN(C)C(=O)c2cc(NS(=O)(=O)c3cccc(F)c3)ccc2OC[C@H](C)N(C(=O)Cc2cccnc2)C[C@@H]1C	-1.3	nt	nt	nt	nt	nt
O=C(CCNC(=O)c1ccccc1Cl)Nc1nc2ccc(F)cc2s1	51.9*	1.2	3.0	3.8	-6.0	0.4
CC(C)(C)OC(=O)N1CCC(C(=O)Nc2ccc3c(c2)CCC3)CC1	74.5*	0.2	4.0	-4.2	0.1	-5.4
Cc1cc(C)n(C(=O)CNc2cccc(Cl)c2C)n1	-5.4	10.2*	-0.7	9.1	10.7	5.6
Cc1nnc(NC(=O)c2ccc(S(=O)(=O)N3CCCCC3)cc2)s1	3.5	1.9	-0.9	-5.1	-9.7	2.4
CCN(CC)C(=O)CSc1nc(N)c(C#N)c(-c2cccs2)c1C#N	-2.4	1.5	6.1	-0.2	-2.6	-1.2
Nc1nn(S(=O)(=O)c2ccccc2)cc1-c1cccc([N+](=O)[O-])c1	nt	22.2*	-3.5	7.9	-5.0	-1.7
O=C(Nc1nnc(Cc2ccccc2F)s1)Nc1ccccc1F	43.6*	0.3	0.8	-1.5	1.2	-0.2
Cc1cc(/C=C2/NC(=O)N(c3ccccc3)C2=O)c(C)n1-c1cccnc1	70.7*	-7.2	2.3	11.8	-2.1	7.3
CNC(=O)C[C@H]1CC[C@@H]2[C@@H](COc3ccc(NC(=O)c4ccc(F)cc4)cc3C(=O)N2C)O1	-5.2	nt	nt	nt	nt	nt
CN1[C@@H]2Cn3c(ccc(-c4cccnc4)c3=O)[C@H]1[C@@H](C(=O)N1CCC(Cc3ccccc3)CC1)[C@@H]2CO	-0.9	nt	nt	nt	nt	nt
C[C@H]1CN([C@@H](C)CO)S(=O)(=O)c2ccc(-c3ccncc3)cc2O[C@@H]1CN(C)C(=O)C1CCCCC1	-3.8	nt	nt	nt	nt	nt
COc1ccc(CNc2cc(C)ccn2)cc1	11.2	10.4*	1.6	13.2	2.0	-2.1
O=C(CCC(=O)OCC(=O)c1ccccc1)Nc1cccc(Cl)c1	nt	23.7*	-1.1	-3.7	-5.0	-2.2
COc1ccc(CN(C)C[C@@H]2OCCCC[C@@H](C)Oc3ccc(NC(=O)Cc4ccccc4)cc3C(=O)N([C@H](C)CO)C[C@@H]2C)cc1	2.4	nt	nt	nt	nt	nt
COc1cc2c(cc1NC(=O)CSc1ccccc1)oc1ccccc12	nt	35.0*	1.0	15.5	4.2	2.0
CC1(C)C2([N+](=O)[O-])CN3CC1([N+](=O)[O-])CN(C2)C3c1ccccc1 (centres undefined)	nt	-1.3	-2.0	7.0	0.2	4.7
CCOc1ccc(NC(=O)C2CCCN(S(=O)(=O)c3c(C)nn(C)c3C)C2)cc1 (centres undefined)	8.0	0.0	-1.5	34.0*	-17.6	-0.2
Cc1ccc(S(=O)(=O)N[C@H]2CC[C@@H](CCNC(=O)Nc3ccc(Cl)cc3)O[C@H]2CO)cc1	44.7*	nt	nt	nt	nt	nt
Cn1ccc2cc3c(cc21)CCN3C(=O)Nc1cccnc1	-5.0	-6.9	-4.7	12.8	-0.5	31.3*
CN1CCc2cccc3c2[C@H]1Cc1ccc(O)c(O)c1-3	-11.7	11.5*!	0.0	-10.2	-0.9	-2.9
Cn1nc2c3cc(F)ccc3n(Cc3ccc(F)cc3)cc-2c1=O	-15.2	-1.0	-2.5	-5.7	-11.4	-20.4
Cc1noc(C)c1NC(=O)Nc1cccc2c1O[C@H](CN(C)C)[C@@H](C)CN([C@@H](C)CO)C2=O	-5.8	nt	nt	nt	nt	nt
CC(NC(=O)C1CCN(S(=O)(=O)c2cc([N+](=O)[O-])ccc2Cl)CC1)c1ccccc1 (centres undefined)	nt	3.3	-3.0	-2.8	-1.4	-5.3
C[C@@H]1CCCCO[C@H](CN(C)C(=O)CCCN(C)C)[C@H](C)CN([C@@H](C)CO)C(=O)c2cc(NS(C)(=O)=O)ccc2O1	-3.4	nt	nt	nt	nt	nt
O=C(N[C@@H]1CC[C@@H](CCn2cc(-c3ccccn3)nn2)O[C@H]1CO)c1ccc(F)cc1	0.8	nt	nt	nt	nt	nt
Clc1ncccc1-c1nnn(-c2ccccc2Br)n1	50.1*	2.5	5.0	53.4*	-1.2	-5.2
CN(C)C(CNC(=O)c1cccc(S(=O)(=O)N2CCN(c3ccc(F)cc3)CC2)c1)c1ccccc1 (centres undefined)	-9.0	-0.9	-3.5	46.2*	-17.4	-10.2
